# Sampled rows, rich in hits. Any-hit rate of the full collection: about 3.6%.
# Sfp inh: qHTS Assay for Inhibitors of Bacillus subtilis Sfp phosphopantetheinyl transferase (PPTase); 4'-phosphopantetheinyl transferase ffp (Bacillus subtilis), Q9F4F7; Biochemical Sfp PPTase activity, qHTS; Potency, µM, usual class: inhibitors; 310,000 compounds, 3.5% hits; AID 1490, 2009;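 note: the enzyme is Sfp with the accession as filed and its product quenches rhodamine fluorescence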
#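 Compounds were incubated with enzyme (final 15 nM) for 15 min at room temperature before substrate addition started the reaction. Fluorescence at 525 nm excitation, 598 nm emission was recorded immediately and after 30 minutes.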
# JMJD2E inh: qHTS Assay for Inhibitors of Human Jumonji Domain Containing 2E (JMJD2E); AID 2147, 2009; Lysine-specific demethylase 4E (Homo sapiens), B2RXH2; 230,000 compounds, 1.6% hits; Potency, µM (titrated, usually from 57.1 µM), most hits filed as inhibitors; JMJD2E catalytic domain, FDH-coupled NADH fluorescence (FDH is formaldehyde dehydrogenase); note: nearly all actives have a fitted effect of over 50% in size
# IMPase Li inh: qHTS Assay for Identifying the Cell-Membrane Permeable IMPase Inhibitors: Potentiation with Lithium; CHO-M1 cells, IP1 TR-FRET (IP-One), carbachol + lithium; AID 1457, 2008; Potency, µM (series often up to 59.4 µM), actives largely listed as inhibitors; 210,000 compounds, 0.35% hits;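 note: IP1 builds up when IMPase is blocked and the TR-FRET signal falls; nearly all actives have a fitted effect of over 50% in size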
#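 Lithium-sensitised IP1 accumulation assay; M1-expressing CHO cells treated 30 min at 37C with compound. Competitive antibody detection by time-resolved FRET followed a 10 min room-temperature lysis step.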
# KAT2A inh: qHTS Assay for Inhibitors of GCN5L2 | 390,000 compounds, 0.21% hits | GCN5L2 HAT assay, ThioGlo1 CoA-SH fluorescence | Histone acetyltransferase KAT2A (Homo sapiens), Q92830 | Potency, µM (highest dose often 58.9 µM), actives largely listed as inhibitors
#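 qHTS, 1536-well. 20nM enzyme, pH 7.5 HEPES/EDTA/Tween-20 buffer; 15 min compound preinc., RT. Start: 75uM H3(1-25), 70uM AcCoA, 50uM ThioGlo1. Read Ex340/Em540 at t=0 (autofluorescence flag) and t=20 min.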
# Epigenetic reg: Quantitative High-Throughput Screen for Regulators of Epigenetic Control; murine LDR cells, GFP reporter derepression, 30 h; Potency, µM (series often up to 53.9 µM), most hits filed as activators; 280,000 compounds, 0.2% hits; note: nearly all actives have a fitted effect of over 60% in size
#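 Derepression of a silenced CMV-GFP reporter in murine LDR cells is scored by enumerating GFP-positive cells with a laser-scanning microplate cytometer after 30 hours of treatment at 37 C.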
# NPSR antag: qHTS Assay for Antagonists of the Neuropeptide S Receptor: cAMP Signal Transduction; Potency, µM (titrated, usually from 38.3 µM), usual class: inhibitors; 220,000 compounds, 1% hits; CHO-NPSR cells, cAMP TR-FRET, antagonist mode; AID 1461, 2008; Q6W5P4; note: nearly all actives have a fitted effect of over 50% in size
# Numbers stand for hits; n = inactive; u = inconclusive; x = no result given; [ ] = remark or other dose. Unless noted, calls come from the whole dose curve; as a rule, active = well fitted curve in the direction sought with a large enough effect; inconclusive = small, poorly fitted or top-dose-only effect, or another doubt; inactive = no such curve, though single readings can be large; an effect the other way counts as inactive or inconclusive.
SMILES,Sfp inh,JMJD2E inh,IMPase Li inh,KAT2A inh,Epigenetic reg,NPSR antag
Nc1c(C(=O)N2CCCC2)sc2nc3c(cc12)CCCCCC3,56.2µM,u,n,n,n,n
Cc1ccc(-n2c(C)cc(C3=NNC(=NC4CC4)SC3)c2C)cc1C,n,n,n,n,n,10µM
COc1ccc(-c2ccc(F)cc2)cc1C1C2C=CCC(C)C2C(=O)N1Cc1ccccc1 (stereo unspecified),n,x,x,x,x,x
CN1C(=O)/C(=C/c2cn(CC(=O)NCc3ccco3)c3ccccc23)NC1=S,7.1µM,n,n,n,u,n
CN(c1ccc(C(=O)NCCSCc2ccco2)cc1)S(C)(=O)=O,35µM,n,n,n,n,n
Cc1cc(/C=C(/C#N)c2nc3ccccc3[nH]2)c(C)n1-c1cc(C(=O)O)cc(C(=O)O)c1,n,22.4µM,n,n,n,n
O=[N+]([O-])c1ccc(N=Cc2sc3ccccc3c2O)cc1,n,u,n,n,n,n
Cc1nc2cc3nc(C)sc3cc2s1,39.8µM,n,n,n,n,n
Cc1c(C)n(CC(O)CNc2ccccc2)c2ccccc12 (stereo unspecified),n,17.8µM,n,n,n,n
CCC(CC)c1nnc(NC(=O)CCc2ccccc2)s1,n,x,x,n,x,x
CCn1c2ccccc2c2cc(C3C(C#N)=C(N)Oc4n[nH]c(COC)c43)ccc21 (stereo unspecified),n,10µM,n,n,n,u
O=C(NCCCN1CCCC1=O)c1ccc2c(=O)n(Cc3ccco3)c(=S)[nH]c2c1,35.5µM,n,n,n,n,n
COc1ccc(NC(=S)N(CCCN2CCN(C)CC2)Cc2cccs2)cc1,n,n,n,n,n,n
CC(C)(C)C1CCc2c(sc(N)c2C(N)=O)C1 (stereo unspecified),50µM,u,n,n,n,n
Nn1c(-c2cccc(Br)c2)n[nH]c1=S,u,u,n,u,n,n
COc1cccc(/C=N/NC(=O)c2ccc(COc3ccc(Cl)cc3Cl)o2)c1,0.79µM,n,n,n,n,n
CN(C)S(=O)(=O)c1ccc(C(=O)NCCN2C(=O)S/C(=C\c3cccnc3)C2=O)cc1,40µM,n,n,n,n,n
CC[n+]1c(/C=C2\C=C(C)CC(C)C2)sc2ccccc21 (stereo unspecified),35µM,u,n,n,n,n
CCOC(=O)C1OC1C(=O)N[C@@H](CC(C)C)C(=O)NCCC(C)C (stereo partly specified),n,x,x,n,x,x
NC(N)=N/N=C(/c1ccccc1)c1ccc(O)cc1O,x,x,n,x,x,x
CN1Cc2sccc2C(c2ccc(O)c(O)c2)C1 (stereo unspecified),x,x,x,n,x,x
Cc1ccc2nc(N(CCCN(C)C)C(=O)COc3ccc(Cl)cc3)sc2c1,89.1µM,n,n,n,n,n
S=c1[nH]nc(-c2cccnc2)n1/N=C/c1ccco1,40µM,n,n,n,n,n
FC(F)(F)c1ccccc1-c1nc(Nc2ccncc2)c2ccccc2n1,n,u,n,n,n,x
CC(=O)Oc1ccc(N2C(=O)C3C(C2=O)C2(C)C=CC3(C)O2)cc1 (stereo unspecified),7.9µM,n,n,u,n,u
SMILES,Sfp inh,JMJD2E inh,IMPase Li inh,KAT2A inh,Epigenetic reg,NPSR antag
COc1ccc2[nH]c(=O)c(CN(Cc3ccc(C)cc3)Cc3nnnn3CC3CCCO3)cc2c1 (stereo unspecified),16µM,u,n,u,n,n
COc1ccc(Nc2nc(Nc3ccc(OC)cc3OC)nc(N3CCOCC3)n2)c(OC)c1,x,x,x,n,n,x
Cc1nn2c(-c3cccc(NC(=O)CSc4nc5ccccc5o4)c3)nnc2c2ccccc12,56µM,u,n,n,n,n
CCCCC/C=C\C/C=C\C/C=C\C/C=C\CCCC(=O)C(F)(F)F,28.2µM,x,n,n,u,x
Cc1[nH][nH]c(=O)c1C(c1ccc(-c2ccc(Cl)c(Cl)c2)o1)c1c(C)[nH][nH]c1=O,56µM,n,n,n,n,n
C[C@@H]1CCC2[C@](C)(CO)[C@@H](O)CC[C@]2(C)[C@]12CCC(CO)(CCO)O2 (stereo partly specified),n,n,n,x,n,x
COc1ccc(NC(=O)c2ccc(NC(=O)C(C)C)cc2)c([N+](=O)[O-])c1,n,n,n,n,14µM,n
CCN1CCN(C2=NC(=O)/C(=C/c3ccc(C)o3)S2)CC1,16µM,u,n,n,n,u
CCOc1cc(/C=C2\SC(=Nc3ccccc3)N(c3ccccc3)C2=O)ccc1OCC(=O)O,n,n,n,n,n,n
COc1ccccc1C(OC(=O)c1cccs1)C(=O)NCc1ccco1 (stereo unspecified),50µM,n,n,n,u,n[7.67 µM]
FC(F)(F)c1ccccc1-c1cncnc1NCc1ccccc1,n,x,n,n,x,x
COc1ccc2nc(SCC(=O)NC(C)(C)C)[nH]c2c1,n,n,n,n,n,n
O=C(N/N=C/c1ccco1)c1ccncc1,n,n,n,n,n,n
O=C(NC1(C(F)(F)F)NC(=O)N(Cc2ccco2)C1=O)c1cccnc1 (stereo unspecified),u,n,n,n,n,n
CCOc1ccc(N2C(=O)C(Cl)=C(Nc3ccccc3O)C2=O)cc1,40µM,n,n,n,u,n
CN1C(=O)C[C@@H](C(=O)N[C@@H](Cc2cnc[nH]2)C(=O)N2CCC[C@H]2C(N)=O)NC1=O,n,x,x,n,x,x
Cc1ccc(CN(C)C(=O)c2ccc3c(c2)NC(=O)CS3)o1,31.6µM,n,x,n,n,n
Cc1cc(-c2csc(N)n2)c(C)n1CCc1ccccc1,45µM,n,n,n,n,n
CC(C)(CCCCCCCCCCC(C)(C)CC(=O)O)CC(=O)O,n,x,x,u,x,x
CCOC(=O)Cn1cnc2c(cnn2-c2ccc(C)c(C)c2)c1=O,x,x,x,n,n,x
CCc1c(C)nc2cc(-c3ccc(OC)c(OC)c3)nn2c1NCC1CC1,22.4µM,n,n,n,n,12.6µM
CC(C)c1ccc(/C(C(=O)O)=C(\O)C(=O)O)cc1,x,x,n,x,x,x
CCCCC/C=C\C/C=C\C/C=C\CCCCCCC(=O)NCC(=O)O,n,n,n,x,n,x
COC(=O)N1CCC2(CCN(Cc3ccc(C#N)cc3)CC2)CC1,n,x,n,n,x,x
Cc1ccccc1NNC(N)=S,50µM,n,n,n,n,n
COc1nc(Cl)nc(Cl)c1Cl (tested in a mixture with another compound),x,x,n,x,x,x
COC(=O)C1=C(C)[C@@H](O)[C@@H](C)[C@](C)(c2cc(OC)c(C)c(OC)c2COc2ccccc2)O1,n,n,n,x,n,x
COc1ccc(C(CC(=O)O)NC(=O)c2sc3ccccc3c2Cl)cc1 (stereo unspecified),n,n,5.6µM,n,n,u
CCc1ccc2ncc3c(-c4ccccc4)nn(-c4ccccc4)c3c2c1,x,x,x,n,n,x
CN1CCN(C2=C(NS(=O)(=O)c3cccs3)C(=O)c3ccccc3C2=O)CC1,n,n,x,n,n,n

# Screening data as filed in PubChem.
